From PubChem BioAssay (EPA / NIEHS)
Records with an inconclusive call do not appear. The source made the active and inactive calls. The calls were made as follows, unless noted: active = hit-call score of the fitted dose curve at least 0.9, where 1 is the maximum; inconclusive = response in the unintended direction; inactive = score below 0.9.

Tests used:
[1] = target: Oxysterols receptor LXR-beta (Homo sapiens) (UniProt P55055); assay: ATG_LXRb_TRANS: Attagene TRANS-FACTORIAL HepG2 Assay for human Liver X Receptor beta (LXRb) (AID 2282981); conditions: HepG2 Attagene TRANS GAL4-LXRb reporter, mRNA
Chain of Oxysterols receptor LXR-beta (Homo sapiens) (P55055 whole entry, looked up, the tested form may be a part): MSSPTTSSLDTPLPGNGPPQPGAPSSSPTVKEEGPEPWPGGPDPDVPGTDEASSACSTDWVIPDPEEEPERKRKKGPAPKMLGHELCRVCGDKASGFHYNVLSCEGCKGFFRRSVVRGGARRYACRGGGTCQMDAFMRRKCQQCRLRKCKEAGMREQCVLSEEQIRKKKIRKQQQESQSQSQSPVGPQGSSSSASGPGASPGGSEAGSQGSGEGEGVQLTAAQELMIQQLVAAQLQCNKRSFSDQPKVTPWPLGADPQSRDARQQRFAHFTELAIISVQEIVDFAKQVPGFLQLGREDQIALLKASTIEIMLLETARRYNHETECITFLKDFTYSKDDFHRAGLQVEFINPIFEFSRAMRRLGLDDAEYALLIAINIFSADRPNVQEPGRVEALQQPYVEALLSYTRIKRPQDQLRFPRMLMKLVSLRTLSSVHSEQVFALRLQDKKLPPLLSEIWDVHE
Outline: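 HepG2 cells transiently transfected with GAL4-UAS reporter units for chimeric NR-Gal4 proteins, dosed for 24 h. Reporter transcripts measured by RT-PCR and capillary electrophoresis; gain-of-signal fitting relative to DMSO.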

[2] = target: Hepatocyte nuclear factor 4-alpha (Homo sapiens) (UniProt P41235); assay: ATG_HNF4a_TRANS: Attagene TRANS-FACTORIAL HepG2 Assay for human Hepatocyte Nuclear Factor 4 alpha (HNF4a) (AID 2282982); conditions: HepG2 HNF4a transactivation reporter, mRNA readout
Chain of Hepatocyte nuclear factor 4-alpha (Homo sapiens) (P41235 whole entry, looked up, the tested form may be a part): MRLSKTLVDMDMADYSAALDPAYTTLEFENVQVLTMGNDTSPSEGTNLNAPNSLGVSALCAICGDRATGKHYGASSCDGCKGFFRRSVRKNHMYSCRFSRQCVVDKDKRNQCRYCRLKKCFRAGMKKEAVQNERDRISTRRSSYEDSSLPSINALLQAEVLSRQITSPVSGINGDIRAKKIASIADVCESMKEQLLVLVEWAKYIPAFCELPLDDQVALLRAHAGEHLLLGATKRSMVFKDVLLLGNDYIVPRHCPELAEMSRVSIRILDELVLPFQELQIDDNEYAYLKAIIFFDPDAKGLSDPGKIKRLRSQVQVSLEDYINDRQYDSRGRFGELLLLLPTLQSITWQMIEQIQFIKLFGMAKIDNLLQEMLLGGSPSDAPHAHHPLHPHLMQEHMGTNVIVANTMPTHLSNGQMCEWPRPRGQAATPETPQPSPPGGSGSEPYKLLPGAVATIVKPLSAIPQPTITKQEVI
Outline: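 HepG2 cells transiently transfected with HNF4a-Gal4 chimera and GAL4-UAS reporter units, dosed for 24 h. Reporter mRNA measured by RT-PCR, fluorescent primer extension and capillary electrophoresis; gain-of-signal fitted relative to DMSO.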

[3] = target: human RAR-related Orphan Receptor beta (RORb), RORB (gene 6096) (UniProt Q92753); assay: ATG_RORb_TRANS: Attagene TRANS-FACTORIAL HepG2 Assay for human RAR-related Orphan Receptor beta (RORb) (AID 2283010)
Chain of human RAR-related Orphan Receptor beta (RORb), RORB (gene 6096) (Q92753 whole entry, looked up, the tested form may be a part): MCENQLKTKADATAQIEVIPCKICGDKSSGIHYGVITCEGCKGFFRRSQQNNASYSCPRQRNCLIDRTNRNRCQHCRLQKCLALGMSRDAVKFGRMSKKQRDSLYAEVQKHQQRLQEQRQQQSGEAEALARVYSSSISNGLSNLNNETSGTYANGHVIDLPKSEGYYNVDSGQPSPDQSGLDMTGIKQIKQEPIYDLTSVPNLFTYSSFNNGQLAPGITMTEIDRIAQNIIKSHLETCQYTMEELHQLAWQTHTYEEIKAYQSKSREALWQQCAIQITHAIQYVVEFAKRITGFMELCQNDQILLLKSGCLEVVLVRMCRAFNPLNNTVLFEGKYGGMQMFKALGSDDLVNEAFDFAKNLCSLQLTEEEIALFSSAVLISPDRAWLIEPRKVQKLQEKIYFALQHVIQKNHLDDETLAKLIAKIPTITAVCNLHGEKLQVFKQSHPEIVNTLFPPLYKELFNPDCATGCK
Outline: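 HepG2 cells transiently transfected with GAL4-UAS reporter units expressing chimeric NR-Gal4 protein; reporter mRNA measured 24 h after dosing by RT-PCR, 6-FAM labelling and capillary electrophoresis. Gain-of-signal fitted relative to DMSO baseline.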

[4] = TOX21_p53_BLA_p2_viability: Viability Assessment in the Tox21 HCT-116 p53 Agonism Beta-lactamase Assay, Phase 2 (AID 2283591);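 also: compound exposure lasted 16 h at 37 °C; actives lower the ATP signal meaning cytotoxicity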
Outline: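 HCT116 p53-bla cells, 4000/well, dosed after 5 h plating (217-fold dilution of DMSO stocks) and incubated 16 h at 37C. Viability taken as cellular ATP by CellTiter-Glo luminescence after 30 min RT; signal loss marks cytotoxicity.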

[5] = target: Cellular tumor antigen p53 (Homo sapiens) (UniProt P04637); assay: TOX21_p53_BLA_p2_ratio: Tox21 HCT-116 p53 Agonism Beta-lactamase Assay, Ratio, Phase 2 (AID 2283592)
Chain of Cellular tumor antigen p53 (Homo sapiens) (P04637 whole entry, looked up): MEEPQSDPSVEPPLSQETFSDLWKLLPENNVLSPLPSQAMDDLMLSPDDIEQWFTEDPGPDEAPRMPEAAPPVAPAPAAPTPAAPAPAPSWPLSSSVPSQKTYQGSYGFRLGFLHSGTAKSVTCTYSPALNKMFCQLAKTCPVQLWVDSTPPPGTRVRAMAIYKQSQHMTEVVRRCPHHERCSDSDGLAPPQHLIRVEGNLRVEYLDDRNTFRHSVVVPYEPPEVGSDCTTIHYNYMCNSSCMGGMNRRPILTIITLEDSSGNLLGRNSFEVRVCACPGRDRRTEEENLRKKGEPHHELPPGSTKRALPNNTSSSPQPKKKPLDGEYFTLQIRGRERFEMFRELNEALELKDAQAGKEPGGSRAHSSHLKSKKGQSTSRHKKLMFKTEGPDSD
Outline: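 HCT116 cells carrying a p53-responsive beta-lactamase reporter were plated, incubated 5 h at 37C, then dosed with compounds in DMSO (217-fold dilution) for 16 h. CCF4-AM substrate was added for 2 h at room temperature; the 460/530 nm emission ratio gave gain-of-signal activity relative to DMSO.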

[6] = TOX21_p53_BLA_p3_viability: Viability Assessment in the Tox21 HCT-116 p53 Agonism Beta-lactamase Assay, Phase 3 (AID 2283593);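 also: cells exposed to compound for 16 h before reading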
Outline: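 HCT116 cells, 4000/well, dosed 5 h after plating by pin transfer (217-fold dilution from DMSO stock) and incubated 16 h at 37C, 5% CO2. Viability read as ATP luminescence with CellTiter-Glo after 30 min at room temperature.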

[7] = target: Cellular tumor antigen p53 (Homo sapiens) (UniProt P04637); assay: TOX21_p53_BLA_p3_ratio: Tox21 HCT-116 p53 Agonism Beta-lactamase Assay, Ratio, Phase 3 (AID 2283596)
Outline: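 HCT116 p53-bla cells (4000/well) given compound in DMSO (217-fold dilution) after 5 h, incubated 16 h at 37C. CCF4-AM substrate 2 h at room temperature; 460/530 nm emission ratio, gain fitted against DMSO.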

[8] = target: Cellular tumor antigen p53 (Homo sapiens) (UniProt P04637); assay: TOX21_p53_BLA_p5_ratio: Tox21 HCT-116 p53 Agonism Beta-lactamase Assay, Ratio, Phase 5 (AID 2283599)
Outline: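 HCT-116 p53-bla cells (4000/well) plated 5 h, dosed with compound (217-fold DMSO dilution) for 16 h at 37 C; CCF4-AM substrate 2 h at room temperature. Activity is the 460/530 nm emission ratio (405 nm excitation), fitted in gain-of-signal direction versus DMSO.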

[9] = target: Cellular tumor antigen p53 (Homo sapiens) (UniProt P04637); assay: TOX21_p53_BLA_p4_ratio: Tox21 HCT-116 p53 Agonism Beta-lactamase Assay, Ratio, Phase 4 (AID 2283601)
Outline: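 HCT-116 p53 beta-lactamase reporter cells (4000/well) preincubated 5 h, then compound (217-fold dilution of DMSO stock) for 16 h at 37C. CCF4-AM substrate added 2 h at room temperature; 460/530 nm emission ratio fitted upward versus DMSO.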

[10] = target: Nuclear receptor subfamily 1 group I member 3 (Homo sapiens) (UniProt Q14994); assay: ATG_CAR_TRANS: Attagene TRANS-FACTORIAL HepG2 Assay for human Constitutive Androstane Receptor (CAR) (AID 2282969); conditions: HepG2 Attagene TRANS-FACTORIAL CAR reporter;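 also: activators raise reporter mRNA above DMSO so AC50 marks induction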
Chain of Nuclear receptor subfamily 1 group I member 3 (Homo sapiens) (Q14994 whole entry, looked up, the tested form may be a part): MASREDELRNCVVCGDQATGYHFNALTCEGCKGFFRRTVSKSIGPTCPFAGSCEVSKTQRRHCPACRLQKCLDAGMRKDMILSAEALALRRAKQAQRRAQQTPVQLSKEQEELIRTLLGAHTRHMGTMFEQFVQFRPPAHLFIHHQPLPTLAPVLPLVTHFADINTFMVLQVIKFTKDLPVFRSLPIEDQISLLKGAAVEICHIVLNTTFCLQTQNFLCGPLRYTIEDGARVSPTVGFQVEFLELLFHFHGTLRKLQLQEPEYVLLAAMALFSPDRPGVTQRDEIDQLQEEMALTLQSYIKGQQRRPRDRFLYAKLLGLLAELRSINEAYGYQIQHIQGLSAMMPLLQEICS
Outline: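 HepG2 cells transiently transfected with GAL4-UAS reporter units; TRANS format reads activity of exogenous chimeric NR-Gal4 protein. After 24 h dosing, reporter mRNA quantified by RT-PCR, 6-FAM labelling and capillary electrophoresis; gain of signal fitted against DMSO.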

[11] = ATG_XTT_Cytotoxicity: Cytotoxicity Assessment in the Attagene TRANS-FACTORIAL HepG2 Assay (AID 2283584)
Outline: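 HepG2 human liver cells, transiently transfected with multiple GAL4-UAS reporter units, were dosed and read at 24 h by XTT as cell number. Loss of signal was fitted relative to DMSO negative control baseline.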

[12] = ACEA_ER_AUC_viability: ACEA Biosciences xCELLigence Real-Time Cell Analysis on Estrogen Receptor Agonism for Viability (AID 2283782);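 also: continuous compound exposure with impedance area under curve over 80 h; hit means loss of impedance signal meaning reduced cell growth or viability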
Outline: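 T47D cells preconditioned in phenol red-free RPMI with charcoal-stripped FBS, then dosed with 8-point 1:4 series from 100 uM (up to 0.5% DMSO). Impedance monitored up to ~80 h; area-under-curve loss versus DMSO taken as viability.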

[13] = CCTE_Harrill_HTTr_CellCount_MCF7: CCTE's Cell Proliferation Assessment for the High-Throughput Transcriptomics (HTTr) Platform, Harrill Lab (AID 2284012);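 also: cells exposed to compound for six hours; intended direction is loss of nuclei count meaning fewer cells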
Outline: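 MCF7 cells exposed 6 hours to an eight-point dilution series; Hoechst-stained nuclei counted by high-content imaging. Bidirectional curve fitting against DMSO baseline.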

[14] = ATG_ERE_CIS: Attagene CIS-FACTORIAL HepG2 Assay for Estrogen Response Element (ERE) (AID 2282940; active = hit-call score of the fitted dose curve at least 0.9, where 1 is the maximum; inactive = score below 0.9); conditions: HepG2 ERE cis-reporter, Attagene RNA transcript; actives raise or lower the signal
Outline: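 After a 24 h chemical treatment, RNA from reporter-transfected HepG2 cells is reverse-transcribed, PCR-amplified and fluorescently labelled. Fragments separated by capillary electrophoresis give reporter signal; DMSO serves as negative control.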

[15] = target: Oxysterols receptor LXR-alpha (Homo sapiens) (UniProt Q13133); assay: ATG_LXRa_TRANS: Attagene TRANS-FACTORIAL HepG2 Assay for human Liver X Receptor alpha (LXRa) (AID 2282980); conditions: HepG2 Attagene TRANS reporter, LXRa transactivation
Chain of Oxysterols receptor LXR-alpha (Homo sapiens) (Q13133 whole entry, looked up, the tested form may be a part): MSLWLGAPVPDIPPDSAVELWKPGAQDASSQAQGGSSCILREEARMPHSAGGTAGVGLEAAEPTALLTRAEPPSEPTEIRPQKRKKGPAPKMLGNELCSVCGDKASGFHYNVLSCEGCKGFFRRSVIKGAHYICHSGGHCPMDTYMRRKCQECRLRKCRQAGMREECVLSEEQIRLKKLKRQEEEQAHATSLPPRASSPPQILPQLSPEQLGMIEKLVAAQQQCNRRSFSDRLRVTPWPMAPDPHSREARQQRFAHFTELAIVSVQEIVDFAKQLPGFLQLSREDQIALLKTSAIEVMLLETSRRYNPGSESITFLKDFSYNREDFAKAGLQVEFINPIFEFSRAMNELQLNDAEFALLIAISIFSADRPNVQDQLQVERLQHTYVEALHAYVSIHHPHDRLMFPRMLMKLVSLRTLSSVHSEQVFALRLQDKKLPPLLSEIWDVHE
Outline: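 HepG2 cells were transiently transfected with multiplexed reporter units driven by chimeric LXRa–GAL4 fusion proteins, then dosed for 24 h. Reporter mRNA was quantified by RT-PCR, fluorescent labelling and capillary electrophoresis; gain of signal fitted against DMSO baseline.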

[16] = target: human Peroxisome Proliferator-activated Receptor delta (PPARd), PPARD (gene 5467) (UniProt Q03181); assay: ATG_PPARd_TRANS: Attagene TRANS-FACTORIAL HepG2 Assay for human Peroxisome Proliferator-activated Receptor delta (PPARd) (AID 2283002)
Chain of human Peroxisome Proliferator-activated Receptor delta (PPARd), PPARD (gene 5467) (Q03181 whole entry, looked up, the tested form may be a part): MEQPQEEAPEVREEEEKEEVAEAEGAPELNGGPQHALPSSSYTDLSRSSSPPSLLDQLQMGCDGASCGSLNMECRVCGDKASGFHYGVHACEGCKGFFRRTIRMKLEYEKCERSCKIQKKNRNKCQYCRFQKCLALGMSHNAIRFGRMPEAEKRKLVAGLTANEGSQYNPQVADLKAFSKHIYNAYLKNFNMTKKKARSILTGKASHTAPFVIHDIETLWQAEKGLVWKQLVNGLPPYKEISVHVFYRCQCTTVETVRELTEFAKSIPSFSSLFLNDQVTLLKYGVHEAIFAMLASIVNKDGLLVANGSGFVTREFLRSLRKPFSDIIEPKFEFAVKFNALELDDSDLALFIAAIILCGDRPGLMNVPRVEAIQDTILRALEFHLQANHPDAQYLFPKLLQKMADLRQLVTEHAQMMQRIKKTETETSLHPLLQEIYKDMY
Outline: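 Read-out: reporter mRNA induction, quantified by fluorescent RT-PCR products resolved by capillary electrophoresis. Human HepG2 liver cells carried transiently transfected Gal4-UAS reporter constructs with chimeric NR-Gal4 fusions. Cells were dosed for 24 h; DMSO served as baseline.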

[17] = target: human RAR-related Orphan Receptor gamma (RORg), RORC (gene 6097) (UniProt P51449); assay: ATG_RORg_TRANS: Attagene TRANS-FACTORIAL HepG2 Assay for human RAR-related Orphan Receptor gamma (RORg) (AID 2283011);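 as to AC50: potency for induction of reporter transcripts above DMSO so activators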
Chain of human RAR-related Orphan Receptor gamma (RORg), RORC (gene 6097) (P51449 whole entry, looked up, the tested form may be a part): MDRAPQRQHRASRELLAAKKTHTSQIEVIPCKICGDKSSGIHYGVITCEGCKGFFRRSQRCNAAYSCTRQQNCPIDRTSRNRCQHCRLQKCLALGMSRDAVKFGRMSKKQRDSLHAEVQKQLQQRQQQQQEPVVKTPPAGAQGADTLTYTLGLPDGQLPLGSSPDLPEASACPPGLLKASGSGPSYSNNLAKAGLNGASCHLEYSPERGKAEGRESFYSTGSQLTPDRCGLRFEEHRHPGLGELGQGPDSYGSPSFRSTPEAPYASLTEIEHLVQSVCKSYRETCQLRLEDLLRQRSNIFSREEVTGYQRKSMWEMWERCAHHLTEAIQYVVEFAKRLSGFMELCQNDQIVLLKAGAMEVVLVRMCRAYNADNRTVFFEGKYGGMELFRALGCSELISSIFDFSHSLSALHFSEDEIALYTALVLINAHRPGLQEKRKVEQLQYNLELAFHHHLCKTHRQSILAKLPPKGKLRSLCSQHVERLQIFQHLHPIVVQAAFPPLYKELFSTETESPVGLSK
Outline: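 Readout: reporter transcript induction (RT-PCR, fluorescent primer extension, capillary electrophoresis) after 24 h compound exposure of transiently transfected HepG2 cells carrying a RORg-Gal4 chimera and GAL4-UAS reporters; DMSO served as baseline, with increasing signal fitted.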

[18] = TOX21_p53_BLA_p4_viability: Viability Assessment in the Tox21 HCT-116 p53 Agonism Beta-lactamase Assay, Phase 4 (AID 2283597);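 also: hits lower the luminescence signal meaning cytotoxicity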
Outline: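 HCT116 p53-bla cells (4000/well) rested 5 h at 37C, then received compounds in DMSO (217-fold dilution) for 16 h at 37C, 5% CO2. CellTiter-Glo was added after the CCF4-AM read, and luminescence was read after 30 min at room temperature.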

[19] = target: Glucocorticoid receptor (Homo sapiens) (UniProt P04150); assay: ATG_GR_TRANS: Attagene TRANS-FACTORIAL HepG2 Assay for human Glucocorticoid Receptor (GR) (AID 2282978); conditions: HepG2 Attagene TRANS GR reporter, mRNA transcription;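 also: activators score as hits since higher reporter transcript over DMSO is fitted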
Chain of Glucocorticoid receptor (Homo sapiens) (P04150 whole entry, looked up, the tested form may be a part): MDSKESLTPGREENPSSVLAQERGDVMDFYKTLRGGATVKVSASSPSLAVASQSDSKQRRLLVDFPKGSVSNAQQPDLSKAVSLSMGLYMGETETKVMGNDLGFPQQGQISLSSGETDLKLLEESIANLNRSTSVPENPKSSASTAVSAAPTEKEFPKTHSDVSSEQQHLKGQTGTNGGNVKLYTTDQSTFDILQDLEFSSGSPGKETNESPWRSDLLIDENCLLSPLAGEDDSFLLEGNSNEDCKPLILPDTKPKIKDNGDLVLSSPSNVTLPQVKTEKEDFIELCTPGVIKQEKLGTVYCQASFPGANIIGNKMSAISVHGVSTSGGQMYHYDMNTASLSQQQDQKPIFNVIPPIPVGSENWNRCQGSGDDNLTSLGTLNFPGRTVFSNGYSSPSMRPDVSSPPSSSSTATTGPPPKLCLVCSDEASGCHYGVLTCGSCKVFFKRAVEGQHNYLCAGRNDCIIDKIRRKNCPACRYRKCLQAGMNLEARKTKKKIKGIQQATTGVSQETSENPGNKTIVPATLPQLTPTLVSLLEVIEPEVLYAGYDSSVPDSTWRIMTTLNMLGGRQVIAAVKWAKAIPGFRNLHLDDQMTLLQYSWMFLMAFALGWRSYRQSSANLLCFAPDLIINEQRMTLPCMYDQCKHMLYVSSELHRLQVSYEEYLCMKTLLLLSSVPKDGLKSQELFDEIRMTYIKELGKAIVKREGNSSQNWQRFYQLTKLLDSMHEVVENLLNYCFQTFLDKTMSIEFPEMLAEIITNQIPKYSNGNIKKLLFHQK
Outline: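 Readout is reporter transcript from a chimeric GR-Gal4 acting on GAL4-UAS in transfected human HepG2 liver cells after 24 h exposure, quantified by RT-PCR and capillary electrophoresis. Activation fitted upward against DMSO.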

Measured: AC50

Cc1ncc(C[n+]2csc(CCO)c2C)c(N)n1
inactive: [1] | [2] | [3] | [4] | [5] | [6] | [7] | [8] | [9]

O=C=Nc1ccccc1
inactive: [10] | [1] | [3] | [11] | [12] | [13]

CC(C)(C)C(=O)CCl
active: [17] 134 µM
inactive: [14] | [15] | [16] | [3] | [4] | [5] | [6] | [7] | [18] | [8] | [9] | [12] | [13]

C=CC(=O)OCC(CC)CCCC (centres undefined)
inactive: [19] | [1] | [16] | [17] | [11] | [4] | [5] | [6] | [7] | [18] | [8] | [9] | [12] | [13]

CN(C)C(=O)C(c1ccccc1)c1ccccc1
inactive: [10] | [15] | [2] | [16] | [3] | [17] | [11] | [4] | [5] | [6] | [7] | [18] | [8] | [13]

O=C(O)COc1ccccc1
inactive: [14] | [1] | [11] | [4] | [7] | [8] | [9] | [12]

BrCBr
inactive: [14] | [19] | [15] | [1] | [2] | [16] | [17] | [11] | [4] | [6] | [7] | [18] | [8] | [9]
